High-throughput results deposited in PubChem by National Center for Advancing Translational Sciences (NCATS).
Sampled rows, rich in hits. Any-hit rate of the full collection: about 7.9%.
KB-V1 cytotox – qHTS assay for MDR1-selective chemotherapeutics: Primary screen using the drug-selected MDR subline cells KB-V1 | Potency, µM (titrated, usually from 46.1 µM), hits mostly cytotoxic | KB-V1 MDR cells viability, CellTiter-Glo, 72 h | AID 1347076, 2019 | actives 3.4% (n = 400,000); further: on the % scale 0 is the no-effect control and ±100 the full control effect; nearly all actives have a fitted effect of over 60% in size
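qHTS viability screen in drug-selected KB-V1 MDR cells: 72 h compound treatment at 37 degrees C, ATP luminescence end point.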
HT1080 IDH1KD tx – qHTS for induction of synthetic lethality in tumor cells producing 2HG: qHTS for the HT-1080-IDH1KD cell line | HT-1080 IDH1 knockdown viability, ATP luminescence, 48 h | Potency, µM (top dose mostly 46.1 µM), without a hit: at the top dose activity, negative = toxicity, hits mostly cytotoxic | actives 2% (n = 360,000);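 further: 0% = DMSO wells and -100% = cell-free medium wells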
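Using the IDH1-knockdown HT-1080 line run in the same batch and compound series as the NT line, viability after 48 h at 37 °C was determined by CellTiter-Glo luminescence and expressed as % activity.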
HT1080-NT tox – qHTS for induction of synthetic lethality in tumor cells producing 2HG: qHTS for the HT-1080-NT fibrosarcoma cell line. HT-1080-NT fibrosarcoma viability, CellTiter-Glo ATP luminescence, 48 h. Potency, µM (titrated, usually from 46.1 µM), for the others: at the highest dose activity, negative = less viability, actives largely listed as cytotoxic. actives 1.6% (n = 360,000). AID 686970, 2013;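 further: NT is the 2HG producing partner of a matched IDH1 knockdown line; 0% = DMSO-treated cells and -100% = media-only wells without cells; nearly all actives have a fitted effect of over 55% in size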
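Fibrosarcoma NT cells, 750 per well in 5% FBS RPMI, were exposed to compound for 48 hours. Viability: CellTiter-Glo luminescence.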
KB-3-1 tox – qHTS assay for MDR1-selective chemotherapeutics: Primary screen using the parental adenocarcinoma cell KB-3-1 | KB-3-1 viability, CellTiter-Glo ATP luminescence, 72 h | Potency, µM (titrated, usually from 46.1 µM), usual class: cytotoxic | actives 1.4% (n = 400,000) | AID 1347075, 2019; further: on the % scale 0 is the no-effect control and ±100 the full control effect; nearly all actives have a fitted effect of over 60% in size
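Here the drug-naive KB-3-1 line serves as comparator for MDR sub-line selectivity; cells received compound titrations, 72 h at 37 °C, then CellTiter-Glo readout.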
SW480 rereplic – A quantitative high throughput screen for small molecules that induce DNA re-replication in SW480 colon adenocarcinoma cells. SW480 DNA re-replication, Hoechst DNA content imaging, 48 h. Potency, µM (highest dose often 46.1 µM), inactives show at the top dose re-replication activation, actives largely listed as activators. actives 1.8% (n = 340,000). AID 624297, 2012; further: % of control where 0% means no effect; nearly all actives have a fitted effect of over 55% in size
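Compounds, transferred as 23 nL by pin tool, were incubated with cells for 48 hr; DNA content per nucleus was then quantified by Hoechst staining and fluorescence plate imaging.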
MCF10A rereplic – A quantitative high throughput screen for small molecules that induce DNA re-replication in MCF 10a normal breast cells | MCF 10A DNA re-replication, Hoechst nuclear intensity, 48 h | Potency, µM (top dose mostly 46.1 µM), for the others: at the highest dose activity, positive = re-replication, usual class: activators | actives 2.9% (n = 350,000); further: % of control where 0% means no effect; nearly all actives have a fitted effect of over 50% in size
* marks the source's active call; other numbers are inactive results; i = inactive; ? = inconclusive; · = no result given; [ ] = another dose, or the depositor's remark. The call rests on the fitted dose curve; in most records, active means well fitted curve in the direction sought with a large enough effect; inconclusive means small, poorly fitted or top-dose-only effect, or another doubt; inactive means no such curve, though single readings can be large; an effect the other way counts as inactive or inconclusive. Potency means the concentration at half of the fitted maximal effect.

SMILES	KB-V1 cytotox	HT1080 IDH1KD tx	HT1080-NT tox	KB-3-1 tox	SW480 rereplic	MCF10A rereplic
CCOC(=O)C1=C[C@@H](C(C)C)N(S(=O)(=O)c2ccc([N+](=O)[O-])cc2)[C@H]1c1ccccc1	?	-19.1%	-0.2%	11.6µM*	·	·
CCc1ccc2[nH]c3nc(N/N=C/c4ccc(O)cc4O)nnc3c2c1	i	5.17µM*	?	?	26.0%	10.3%
OC(c1cccc(F)c1)c1ncc(-c2ccc(Oc3ccccc3)cc2)[nH]1 (stereo not given)	i	?	16.4µM*	i	·	·
Cc1ccc(S(=O)(=O)NC(=O)NC2=NC(C)(C)N(c3ccc(Cl)c(Cl)c3)C(N)=N2)cc1	i	1.64µM*	3.26µM*	?	·	·
Cc1ccc2c(c1)N(C(=O)CCC(=O)NCc1cccc(F)c1)CC(C)O2 (stereo not given)	i	·	·	i	·	·
COc1cc(OC)c(NS(=O)(=O)c2cc(-c3cnc(C4CC4)o3)ccc2C)cc1Cl	i	·	·	i	·	·
C=CCn1c(=O)[nH]c2cc(C(=O)N3CCN(c4cccc(Cl)c4)CC3)ccc2c1=O	11.6µM*	-1.4%	-1.0%	?	10.8%	17.3%
CC(C)NC(=O)c1sc2nc3c(c(-c4cccs4)c2c1N)CN(C)CC3	i	3.2%	1.9%	i	-2.1%	2.9%
CC(Cc1cccs1)NC(=S)Nc1ccc(Cl)cc1 (stereo not given)	i	?	?	i	5.4%	20.6µM*
CCCc1cc(NCCCN2CCOCC2)n2c(nc3ccccc32)c1C#N	i	5.5%	4.7%	i	1.8%[9.22 µM]	20.6µM*
NS(=O)(=O)c1cc(C(=O)N2CCNC(=O)C2)ccc1Cl	i	0.0%	5.2%	i	-56.2%	-32.8%
CCc1nnc(SC(CC)C(=O)Nc2ccc(OC)c(Cl)c2)c2cc3occc3n12 (stereo not given)	i	·	·	i	·	·
CCOC(=O)c1c(NC(C)=O)sc2c1CCC(C=O)=C2Sc1ccccc1	?	7.08µM*	14.1µM*	i	1.5%	-5.0%
COc1ccc(N(C)S(=O)(=O)c2cccc(C(=O)N3CCN(c4cccc(C)c4C)CC3)c2)cc1	i	1.4%	6.9%	16.4µM*	27.8%	12.1%
Cc1cc2oc(C(=O)Nc3ccc(S(=O)(=O)N(C)Cc4ccccc4)cc3)cc(=O)c2cc1C	?	·	·	i	·	·
CCOc1ccc(CCNC(=O)c2ccc3nc(N4CCOCC4)sc3c2)cc1OCC	?	0.0%	14.7%	i	-3.5%	0.0%
COc1ccccc1CNS(=O)(=O)c1ccc(-n2cnnn2)c(C)c1	i	8.6%	4.7%	i	-10.7%	-0.8%
COc1ccc(CNC(=O)c2sc(=O)n(Cc3ccc(C)cc3)c2C)cc1	20.6µM*	-2.4%	5.4%	i	·	·
c1ccc2c(C(c3nnnn3-c3ccc4c(c3)OCCO4)N3CCCCC3)ccnc2c1 (stereo not given)	i	-13.3%	-18.9%	i	·	·
COc1cc2nc(NC3CCN(Cc4ccccc4)CC3)nc(N3CCCN(C)CC3)c2cc1OC	·	2.82µM*	6.31µM*	·	·	·
Cc1ccc(-c2nnc(SCC(=O)N/N=C/c3ccc(C)s3)n2-c2ccccc2)cc1	20.6µM*	?	?	?	?	18.4µM*
COc1ccc(NC(=O)C2Cc3c(-c4ccco4)ccnc3O2)cc1OC (stereo not given)	?	-22.8%	-4.2%	i	·	·
COc1ccc(NC(=O)C2(C)CCN2C(=O)c2ccc(C(C)(C)C)cc2)cc1OC (stereo not given)	16.4µM*	?	1.9%	14.6µM*	·	·
CN(C)c1ccc(C=c2c3ccccc3n3c2cc(-c2ccc(Cl)cc2)[n+]3C)cc1	i	?	?	7.31µM*	?	25.8%
CCC(CC)c1nn2c(=O)cc(COc3ccc(NC(=O)c4ccc(C)cc4)cc3)nc2s1	i	·	·	i	·	·
SMILES	KB-V1 cytotox	HT1080 IDH1KD tx	HT1080-NT tox	KB-3-1 tox	SW480 rereplic	MCF10A rereplic
Cc1ccc(CNC(=O)C2CCC(CNS(=O)(=O)c3ccc4c(c3)CCCC(=O)N4)CC2)cc1 (stereo not given)	i	·	·	i	·	·
COc1cc(CN(C(=O)c2ccco2)c2ccc(C)cc2)ccc1O	13µM*	-10.2%	-1.7%	i	-1.2%	-4.9%
COc1ccc(/C=N/OCC(=O)NC(c2ccccc2)c2ccccc2)cc1OC	2.31µM*	-14.2%	-7.2%	?	0.3%	21.2%
COCC(=O)Nc1ccc(N2CCOCC2)c(S(=O)(=O)Nc2ccccc2OC)c1	?	-4.9%	-4.0%	?	4.6%	1.5%
CCOC(=O)C1CCCN(c2nc3ccccc3nc2NS(=O)(=O)c2ccc(C)cc2)C1 (stereo not given)	·	0.1%	0.0%	·	-5.6%	-10.0%
COCCn1nnnc1C(c1cc2c(C)cc(C)cc2[nH]c1=O)N1CCCCCC1 (stereo not given)	i	?	-22.2%	i	20.7%	-2.7%
Cc1ccc2c(=O)c(C(=O)c3ccc(F)cc3)cn(CC(=O)Nc3ccc4c(c3)OCCO4)c2n1	i	·	·	i	·	·
Nc1nonc1-c1nc2ccccc2n1Cc1cccc(Cl)c1	i	·	·	i	·	·
Cc1oc2ncnc(N3CCCCC3)c2c1C(=O)N1CCN(c2cccc(C(F)(F)F)c2)CC1	i	·	·	i	·	·
CCOc1ccc(S(=O)(=O)NCc2cccnc2)cc1NC(=O)c1ccccc1	i	0.6%	?	i	-9.4%	-11.0%
C=CCSc1cc(C)nc2c(-c3ccccc3)c(C)nn12	7.31µM*	?	?	?	?	?
CC(OC(=O)c1c2c(nc3ccccc13)/C(=C\c1ccc3c(c1)OCO3)CCC2)C(=O)Nc1ccc(S(N)(=O)=O)cc1 (stereo not given)	i	?	-8.7%	i	20.6µM*	3.26µM*
